From PubChem BioAssay (Tox21)
Records with an inconclusive call do not appear. Active and inactive are the calls of the source. Unless noted, the call rests on the fitted dose curve.

Columns and labels:
[1] = qHTS assay to identify small molecule agonists of the vitamin D receptor (VDR) signaling pathway - cell viability counter screen (AID 743224; active means well fitted curve in the direction sought with a large enough effect in the repeat runs; an effect the other way counts as inactive or inconclusive; further: series mostly up to about 63 µM; on the % scale 0 is the no-effect control and ±100 the full control effect; nearly all actives have a fitted effect of over 50% in size)
In short: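 Cytotoxicity counter screen: VDR-bla cells, 16 h compound exposure at 37C, 5% CO2; CellTiter-Glo luminescence, 30 min RT, same wells as bla read.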

[2] = qHTS assay to identify small molecule antagonists of the vitamin D receptor (VDR) signaling pathway - cell viability counter screen (AID 743225; active means well fitted curve in the direction sought with a large enough effect in the repeat runs; an effect the other way counts as inactive or inconclusive; further: on the % scale 0 is the no-effect control and ±100 the full control effect; nearly all actives have a fitted effect of over 50% in size)
In short: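 Cytotoxicity toward the VDR-bla HEK 293T line was scored by ATP-based CellTiter-Glo luminescence, read in the wells already used for the beta-lactamase readout after 16 h compound treatment under 3 nM 1-alpha,25-dihydroxyvitamin D3 stimulation.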

[3] = qHTS assay to identify small molecule agonists of the NFkB signaling pathway - cell viability counter screen (AID 1159515); further: series mostly up to about 61 µM; on the % scale 0 is the no-effect control and ±100 the full control effect; nearly all actives have a fitted effect of over 55% in size
In short: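 ME-180 NFkB-bla cells, 2,000/well; overnight attach; compound 5 hr, 37 C/5% CO2; LiveBLAzer substrate 1.5 hr RT; then CellTiter-Glo in same wells, 30 min RT, luminescence read.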

[4] = qHTS assay to identify small molecule agonists of the endoplasmic reticulum stress response signaling pathway (AID 1159516; active means well fitted activation curve with a large enough effect in the signal ratio in the repeat runs, not every such curve was filed as active; the % refers to the signal ratio; further: on the % scale 0 is the no-effect control and ±100 the full control effect)
In short: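 HeLa ESRE-bla reporter line; cpd 5 h, 37 C/5% CO2; LiveBLAzer B/G FRET substrate 2 h RT; ex 405, em 460/530 nm.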

[5] = qHTS assay to identify small molecule agonists of the endoplasmic reticulum stress response signaling pathway - cell viability counter screen (AID 1159517);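 further: HeLa cells carrying an ER stress response element beta-lactamase reporter; series mostly up to about 61 µM; on the % scale 0 is the no-effect control and ±100 the full control effect; nearly all actives have a fitted effect of over 50% in size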
In short: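 In parallel with the ESRE reporter read, cytotoxicity was scored by CellTiter-Glo luminescence (30 min, room temperature) on HeLa ESRE-bla cells dosed for 5 hr.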

[6] = qHTS assay to identify small molecule antagonists of the retinoid-related orphan receptor gamma (ROR-gamma) signaling pathway - cell viability counter screen (AID 1159520; active means well fitted curve in the direction sought with a large enough effect in the repeat runs; an effect the other way counts as inactive or inconclusive; further: on the % scale 0 is the no-effect control and ±100 the full control effect; nearly all actives have a fitted effect of over 50% in size)
In short: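 Tet-on ROR gamma CHO cells were given compounds for 2 hr, then doxycycline hyclate at 1 uM final, and incubated 16 hr at 37 C. Viability was measured as ATP content by CellTiter-Glo luminescence.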

[7] = biological target: Nuclear receptor ROR-gamma (Homo sapiens) (UniProt P51449); experiment: qHTS assay to identify small molecule antagonists of the retinoid-related orphan receptor gamma (ROR-gamma) signaling pathway (AID 1159521; active means well fitted curve in the direction sought with a large enough effect in the repeat runs; an effect the other way counts as inactive or inconclusive)
In short: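 Readout: ONE-Glo luciferase luminescence, 30 min at room temperature. System: Tet-on RORγ CHO, RORE-LUC. Sequence: compound 2 h, doxycycline 1 uM final, 16 h at 37 C.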

[8] = qHTS assay to identify small molecule agonists of the AP-1 signaling pathway - cell viability counter screen (AID 1159525); further: nearly all actives have a fitted effect of over 55% in size
In short: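 Same-well cytotoxicity counter screen of the Tox21 10K library in ME-180 cells. The readout is ATP-dependent luminescence after 5 h compound treatment. Data are normalised to DMSO and tetra n-octyl ammonium bromide controls.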

[9] = qHTS assay to identify small molecule agonists of the AP-1 signaling pathway (AID 1159526); further: on the % scale 0 is the no-effect control and ±100 the full control effect

CC(=O)OC(C)(C)C
inactive: outcome [1] | outcome [2] | outcome [3] | outcome [4] | outcome [5] | Potency [6] | Potency [7] | outcome [8] | Potency [9]

CCCCCCCCC=O
inactive: outcome [1] | outcome [3] | outcome [4] | outcome [5] | Potency [6] | Potency [7] | Potency [9]

CNc1ncnc2nc[nH]c12
inactive: outcome [1] | outcome [3] | outcome [4] | outcome [5] | Potency [6] | Potency [7] | Potency [9]

CC(C)(O)C(=O)c1ccc(OCCO)cc1
inactive: outcome [1] | outcome [2] | outcome [3] | outcome [4] | outcome [5] | Potency [6] | Potency [7] | outcome [8] | Potency [9]

COCCOC(=O)CC#N
inactive: outcome [1] | outcome [2] | outcome [4] | outcome [5] | Potency [6] | Potency [7] | outcome [8] | Potency [9]

OC/C=C/c1ccccc1
inactive: outcome [1] | outcome [2] | outcome [3] | outcome [4] | outcome [5] | Potency [6] | Potency [9]

C[C@H](O)C(=O)Nc1c(I)c(C(=O)NC(CO)CO)c(I)c(C(=O)NC(CO)CO)c1I
inactive: outcome [1] | outcome [2] | outcome [4] | outcome [5] | Potency [6] | Potency [7] | outcome [8] | Potency [9]

O=C(CCOCCOCCOCCOCCC(=O)Nc1c(I)cc(I)c(C(=O)O)c1I)Nc1c(I)cc(I)c(C(=O)O)c1I
inactive: outcome [1] | outcome [2] | outcome [3] | outcome [5] | Potency [6] | Potency [7] | outcome [8] | Potency [9]

FC(F)(F)C(F)(F)C(F)(F)C(F)(F)C(F)(F)C(F)(F)C(F)(F)C(F)(F)C(F)(F)C(F)(F)F
inactive: activity change, negative = cytotoxicity [1] 9.06% [at 5.95 µM] | activation [4] -9% [at 6.95 µM] | activity change, negative = cytotoxicity [5] -26.7% [at 6.95 µM] | activity, negative = cytotoxicity [6] 0.201% [at 8.39 µM] | activity change, negative = inhibition [7] 29.3% [at 8.39 µM] | viability change, negative = cytotoxic [8] -11.9% [at 6.97 µM] | activation [9] 7.26% [at 6.97 µM]

Nc1ncnc2c1ncn2Cc1c(F)cccc1Cl
inactive: outcome [1] | outcome [3] | outcome [4] | outcome [5] | Potency [6] | Potency [7] | Potency [9]

COc1ccc(COC=O)cc1
inactive: outcome [1] | outcome [2] | outcome [4] | outcome [5] | Potency [6] | Potency [7] | outcome [8] | Potency [9]

CC(C)CCCCCCN
inactive: outcome [1] | outcome [2] | outcome [3] | outcome [4] | outcome [5] | Potency [6] | Potency [7] | outcome [8] | Potency [9]

Nc1ccn(C2CO[C@H](CO)O2)c(=O)n1 (stereo partly specified)
inactive: outcome [1] | outcome [2] | outcome [5] | Potency [7] | outcome [8] | Potency [9]

Nc1[nH]c(=O)ncc1F
inactive: outcome [1] | outcome [4] | outcome [5] | Potency [7] | outcome [8] | Potency [9]

CC1CCN(CCCC(=O)c2ccc(F)cc2)CC1
inactive: outcome [4] | outcome [5] | Potency [6] | Potency [7] | outcome [8] | Potency [9]

Fc1ccccc1-c1ccccc1
inactive: outcome [1] | outcome [2] | outcome [4] | outcome [5] | Potency [6] | Potency [7] | outcome [8] | Potency [9]

C=CCOCC(O)CS(=O)(=O)O (stereo unspecified)
inactive: outcome [1] | outcome [2] | outcome [3] | outcome [4] | outcome [5] | Potency [7] | outcome [8] | Potency [9]

CCCCCCC(CCCCCCCCCCC(=O)OCC(COC(C)=O)OC(C)=O)OC(C)=O (stereo unspecified)
inactive: outcome [1] | outcome [3] | outcome [4] | outcome [5] | Potency [7] | outcome [8] | Potency [9]

C#CC(O)CCCCC (stereo unspecified)
inactive: outcome [1] | outcome [2] | outcome [3] | outcome [4] | outcome [5] | Potency [6] | Potency [7] | outcome [8] | Potency [9]

CC(C)(C)OC(=O)N1C[C@@H](F)C[C@H]1C(=O)O
inactive: outcome [1] | outcome [3] | outcome [4] | outcome [5] | Potency [6] | Potency [7] | Potency [9]

C#CC(O)C(CC)CCCC (stereo unspecified)
inactive: outcome [1] | outcome [2] | outcome [4] | outcome [5] | Potency [6] | Potency [7] | outcome [8] | Potency [9]

Nc1ccc2cc(S(=O)(=O)O)ccc2c1
inactive: outcome [1] | outcome [2] | outcome [3] | outcome [4] | outcome [5] | Potency [6] | Potency [7] | outcome [8] | Potency [9]

C=CC(=O)OCCCCCC
inactive: outcome [1] | outcome [2] | outcome [4] | outcome [5] | Potency [6] | outcome [8] | Potency [9]

CCCCNc1ccccc1
inactive: outcome [1] | outcome [2] | outcome [3] | outcome [4] | outcome [5] | Potency [6] | Potency [7] | outcome [8] | Potency [9]

CC(=O)N[C@@H](CCC(N)=O)C(=O)O
inactive: outcome [1] | outcome [3] | outcome [5] | Potency [6] | Potency [7] | Potency [9]

O=[N+]([O-])c1ccc(Oc2ccc([N+](=O)[O-])cc2)cc1
inactive: outcome [1] | outcome [5] | Potency [7] | Potency [9]

NC(N)=NS(=O)(=O)c1ccc(N)cc1
inactive: outcome [1] | outcome [2] | outcome [3] | outcome [4] | outcome [5] | Potency [6] | Potency [7] | outcome [8] | Potency [9]

CN(C)C(=O)C(CCN1CCC(O)(c2ccc(Cl)cc2)CC1)(c1ccccc1)c1ccccc1
inactive: outcome [2] | outcome [3] | outcome [4] | outcome [5] | Potency [7] | outcome [8] | Potency [9]

CC(C)[C@H](N)C(=O)OCCOCn1cnc2c(=O)[nH]c(N)nc21
inactive: outcome [1] | outcome [3] | outcome [4] | outcome [5] | Potency [7] | Potency [9]
